# Data published in PubChem BioAssay AID1076 (NMMLSC, 2008).
# Activity calls are given as the source filed them.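 The calls were made as follows: active = cell event count below 40, meaning activity score above 60 where score is 100 minus count; inactive = the rest.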
# Test: cytotoxicity in LNCaP prostate cells – cell-based, cell event count, single point, cytotoxicity control for prostate differentiation activator project, confirmation (AID 1076);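 also: counts scatter-gated live cells after medium removal discards detached dead cells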
# Details: LNCaP cell loss, flow cytometry event count, 4 d, stronger effect = lower value
Structure (SMILES),cell event count (at 100 µM),"cell event count (event count, at 10 µM)"
Cc1ccc(C)c(N2CCN(CCCNC(=O)Cn3cc4c(n3)CCCCC4)CC2)c1,3 (active),53.5
COc1cc(C(=O)NCc2nnc(SCC(=O)NCc3ccccc3)o2)cc(OC)c1OC,104 (inactive),134
O=C(NCCCN1CCN(c2ccccc2F)CC1)C1CCN(S(=O)(=O)c2cccs2)CC1,44 (inactive),95.5
Cc1oc(-c2cccc(Cl)c2)nc1CN1CCC(C(=O)NCc2cccnc2)CC1,38 (inactive),150
O=C(Nc1cccc(Cl)c1)N1CCN(Cc2ccccc2)CC1,42 (inactive),132
CCc1ccc(-c2nc(CN3CCC(C(=O)N4CCN(c5ccccc5)CC4)CC3)c(C)o2)cc1,9 (inactive),254
CCc1ccc(NC(=O)NCCN2CCc3ccccc3C2)cc1,6 (inactive),112
CCN(CC)CC(=O)Nc1ccc(-c2nc3cc(NC(=O)CN(CC)CC)ccc3o2)cc1,1 (inactive),140
CCn1c(=O)cc(OCC(=O)NCCCN2CCN(c3cccc(Cl)c3)CC2)c2ccccc21,20 (inactive),307
C=CCn1cc(C(=O)N2CCN(C)CC2)c(=O)c2cc(S(=O)(=O)N3CCCC3)ccc21,168 (inactive),118
CCCc1ccc(Oc2cn[nH]c2-c2ccc(O)c(C)c2O)cc1,5 (inactive),106
Cc1cc(O)c(-c2cc(C(=O)Nc3ccc(S(=O)(=O)N4CCOCC4)cc3)[nH]n2)cc1C,36 (inactive),86
CCC(C(=O)Nc1ccccc1OC)n1c(C(=O)OC)cc2ccsc21 (stereo unspecified),41 (inactive),270
